The results in this text go back to PubChem BioAssay (NCATS).

“And” between values parts separate entries of the source, which are not always exact repeats. Equal values may be shown once. Records with an inconclusive call do not appear. The source made the active and inactive calls. Unless noted, calls come from the whole dose curve; as a rule, active = well fitted curve in the direction sought with a large enough effect; inconclusive = small, poorly fitted or top-dose-only effect, or another doubt; inactive = no such curve, though single readings can be large; an effect the other way counts as inactive or inconclusive.

Assay [1] can be described thus: qHTS assay for small molecule agonists of retinoid X receptor alpha signaling (AID 588544). The following applies: HEK293T RXRa-UAS-bla, beta-lactamase reporter, 18 h; 530 nm emission. (Quantitative high-throughput screening tests each substance at several concentrations.)
Assay [2] deals with Thyroid hormone receptor beta (Homo sapiens) (UniProt P10828). Put plainly: qHTS assay for small molecule agonists of thyroid hormone receptor beta signaling (AID 588545; calls by dose curve;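 note: 0% = DMSO only and 100% = 10 nM T3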). Conditions: TR-UAS-bla GripTite HEK 293, beta-lactamase ratio, agonist mode, 18 h, percent of T3 response, DMSO as zero; series mostly up to 76.7 µM. A digest of the protocol: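 Compounds were tested as agonists in TR-UAS-bla-GripTite HEK 293 cells. After 18 hrs at 37 C, CCF4 substrate was added and fluorescence read after 2 hrs at room temperature.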
Thyroid hormone receptor beta (Homo sapiens), sequence (P10828 whole entry, looked up): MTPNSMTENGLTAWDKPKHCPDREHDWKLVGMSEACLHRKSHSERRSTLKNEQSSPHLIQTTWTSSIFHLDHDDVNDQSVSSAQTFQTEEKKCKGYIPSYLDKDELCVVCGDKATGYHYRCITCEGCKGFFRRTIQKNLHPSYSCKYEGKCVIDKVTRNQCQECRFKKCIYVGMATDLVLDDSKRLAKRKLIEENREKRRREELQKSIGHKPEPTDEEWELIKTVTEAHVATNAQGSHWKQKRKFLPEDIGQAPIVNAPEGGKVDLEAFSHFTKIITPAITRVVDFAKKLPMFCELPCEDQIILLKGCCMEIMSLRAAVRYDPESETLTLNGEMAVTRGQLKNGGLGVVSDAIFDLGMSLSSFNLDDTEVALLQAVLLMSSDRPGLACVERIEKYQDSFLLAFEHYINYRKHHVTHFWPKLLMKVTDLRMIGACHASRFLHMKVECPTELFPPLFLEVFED

A short description of assay [3]: qHTS assay for small molecule antagonists of retinoid X receptor alpha signaling (AID 588546; active = well fitted inhibition curve with a large enough effect in the signal ratio, with a control signal flat, not every such curve was filed as active; the % refers to the signal ratio;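 note: cells stimulated with 9-cis-retinoic acid as agonist; % is set by controls: 0 for no effect and ±100 for the full control effect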). The following applies: HEK293T RXRa-UAS-bla, beta-lactamase ratio, antagonist mode; measured here: W530 green channel, cytotoxicity proxy. A digest of the protocol:
(§1)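 Beta-lactamase reporter inhibition, read as CCF4 fluorescence ratio (ex 405, em 460/530 nm) after 2 h at RT. HEK293T UAS-bla cells, 2500/well, were stimulated with 9-cis-RA at 500 or 100 nM final alongside test compound for 18 h at 37 C.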

For assay [4], the target named is Retinoic acid receptor RXR-alpha (Homo sapiens) (UniProt P19793). The description is as above. Conditions: HEK293T RXRa-UAS-bla, beta-lactamase ratio, antagonist mode. A digest of the protocol: as §1
Retinoic acid receptor RXR-alpha (Homo sapiens), sequence (P19793 whole entry, looked up): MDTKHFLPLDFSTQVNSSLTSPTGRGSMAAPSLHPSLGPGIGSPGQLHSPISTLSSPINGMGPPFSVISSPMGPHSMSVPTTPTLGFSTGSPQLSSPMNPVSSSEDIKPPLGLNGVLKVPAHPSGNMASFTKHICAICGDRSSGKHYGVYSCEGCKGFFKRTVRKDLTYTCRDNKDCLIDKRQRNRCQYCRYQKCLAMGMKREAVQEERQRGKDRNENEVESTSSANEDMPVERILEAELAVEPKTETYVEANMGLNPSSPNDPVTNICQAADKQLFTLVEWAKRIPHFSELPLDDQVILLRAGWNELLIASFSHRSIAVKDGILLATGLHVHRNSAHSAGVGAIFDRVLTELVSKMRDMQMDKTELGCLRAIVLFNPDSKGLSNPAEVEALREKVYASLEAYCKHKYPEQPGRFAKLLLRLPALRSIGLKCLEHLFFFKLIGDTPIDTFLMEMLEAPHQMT
Assay [5] deals with Voltage-gated inwardly rectifying potassium channel KCNH2 (Homo sapiens) (UniProt Q12809). Put plainly: qHTS Assay for Small Molecule Inhibitors of the Human hERG Channel Activity (AID 588834).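 Note: top concentration of the series differs between compounds; % is set by controls: 0 for no effect and ±100 for the full control effect; lower thallium flux fluorescence means stronger hERG block; nearly all actives have a fitted effect of over 50% in size.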 Conditions: U2OS BacMam hERG, FluxOR thallium flux fluorescence; series mostly up to 92.2 µM. A digest of the protocol:
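Thallium-flux (FluxOR) read-out on FDSS: fluorescence read 10 s before and 2 min after stimulation buffer. hERG-BacMam-transduced U2OS cells, compound exposure about 10 min. AC50 by standard Hill equation.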

Assay [6] can be described thus: qHTS assay for small molecule agonists of the antioxidant response element (ARE) signaling pathway (AID 651741; active = well fitted activation curve with a large enough effect in the signal ratio; the % refers to the signal ratio; note: % of control where 0% means no effect). Conditions: HepG2 ARE-bla reporter, beta-lactamase FRET ratio, 16 h; series mostly up to 96 µM. A digest of the protocol:
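Beta-lactamase reporter under ARE control in HepG2 cells, 2,000 per well, was induced by 16 h compound treatment at 37 C. Read-out was fluorescence from LiveBLAzer B/G FRET substrate after 2 h at room temperature.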

Assay [7] is described as follows: qHTS assay for small molecule activators of the p53 signaling pathway (AID 651743; active = well fitted activation curve with a large enough effect in the signal ratio, not every such curve was filed as active; the % refers to the signal ratio; note: % of control where 0% means no effect). Conditions: HCT-116 p53RE-bla, beta-lactamase FRET ratio, 16 h; stronger effect = higher value. An outline of the steps: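 After 16 hours compound treatment at 37 C, HCT-116 cells stably expressing p53RE-driven beta-lactamase were loaded with LiveBLAzer B/G FRET substrate for 2 hours at room temperature. Fluorescence intensity served as the p53 activation read-out.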

Assay [8] can be described thus: qHTS assay for small molecule disruptors of the mitochondrial membrane potential - 1 hr assay (AID 651754; calls by dose curve; note: % is set by controls: 0 for no effect and ±100 for the full control effect; nearly all actives have a fitted effect of over 35% in size). The following applies: series mostly up to 92.2 µM. A digest of the protocol:
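Loss of mitochondrial potential shifts the cationic dye from red mitochondrial aggregates to green cytoplasmic monomers. Cells (HepG2) are treated with compound for 1 hr before a 30 min dye incubation at 37C.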

Assay [9] can be described thus: qHTS assay for small molecule disruptors of the mitochondrial membrane potential - 5 hr assay (AID 651755; calls by dose curve; note: % is set by controls: 0 for no effect and ±100 for the full control effect; nearly all actives have a fitted effect of over 40% in size). Conditions: JC-1-type ratio dye; series mostly up to 92.2 µM. A digest of the protocol:
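Membrane-potential dye readout: red aggregate (540 ex/590 em) versus green monomer (490 ex/535 em) fluorescence after 30 min dye loading, following 5 hr compound exposure at 37C of overnight-plated HepG2 cells.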

The target in assay [10] is Tumor necrosis factor (Homo sapiens) (UniProt P01375). Put plainly: qHTS assay to identify small molecules that stimulate Tumor Necrosis Factor-alpha (TNF-alpha) secretion (AID 651757; active = well fitted curve in the direction sought with a large enough effect in the signal ratio; the % refers to the signal ratio; note: 0% is about no effect). The following applies: Human cells, HTRF 665/615 ratio; series mostly up to 92.2 µM. An outline of the steps: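 Human monocytic THP-1 cells are plated, treated with compound and held at 37 C for 17 hrs. Labeled anti-TNF-alpha antibody mixture is then added; after 3 hr at room temperature, TR-FRET signal reports secreted TNF-alpha.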
Tumor necrosis factor (Homo sapiens), sequence (P01375 whole entry, looked up): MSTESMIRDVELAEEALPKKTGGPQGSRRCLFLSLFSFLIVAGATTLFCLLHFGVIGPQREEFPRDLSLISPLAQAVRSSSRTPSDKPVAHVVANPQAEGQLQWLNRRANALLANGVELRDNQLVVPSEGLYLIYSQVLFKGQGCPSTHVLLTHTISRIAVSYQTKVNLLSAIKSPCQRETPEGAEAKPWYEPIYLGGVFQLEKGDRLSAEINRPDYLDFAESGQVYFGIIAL

Assay [11] is described as follows: qHTS assay to identify small molecules that stimulate interleukin-8 (IL-8) secretion (AID 651758; active = well fitted activation curve with a large enough effect in the signal ratio; the % refers to the signal ratio; note: 0% is about no effect). Conditions: HTRF ratio (665/615); series mostly up to 92.2 µM. A digest of the protocol:
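Secreted IL-8 measured homogeneously by TR-FRET (two labelled anti-IL-8 antibodies, 1-3 h at room temperature) after a 16 h, 37 C compound treatment of THP-1 cells at 2000 cells/well.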

Assay [12] can be described thus: qHTS assay for environmental chemicals that activate the Aryl hydrocarbon Receptor (AhR) signaling pathway (AID 651777). Note: % of control where 0% means no effect; nearly all actives have a fitted effect of over 15% in size. The following applies: 1A2-DRE human hepatoma cells, luciferase, 24 h; activation: stronger effect = higher value. An outline of the steps: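 Measured luciferase activity, read 30 min after One-Glo addition at room temperature, from human hepatoma cells bearing a dioxin response element–CYP1A2 promoter reporter and exposed to compound for 24 hr at 37 C.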

Assay [13] addresses Peroxisome proliferator-activated receptor alpha (Homo sapiens) (UniProt Q07869). Put plainly: qHTS assay for small molecule agonists of the peroxisome proliferator-activated receptor alpha (PPARalpha) signaling pathway (AID 651778). Note: % of control where 0% means no effect. Conditions: PathHunter PPARalpha complementation, chemiluminescence, 6 h; stronger effect = higher value. A digest of the protocol:
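Chemiluminescence from complemented enzyme reported PPARalpha activation in cells after 6 hr of compound treatment at 37 C. The detection reagent was incubated for 60 min at room temperature, and compounds were scored as agonists.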

For assay [14], the target named is Nuclear receptor ROR-gamma (Homo sapiens) (UniProt P51449). The assay can be described thus: qHTS assay for small molecule antagonists of the retinoid-related orphan receptor gamma (ROR-gamma) signaling pathway (AID 651802).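 Note: CHO cells with doxycycline-induced ROR-gamma expression; % is set by controls: 0 for no effect and ±100 for the full control effect; nearly all actives have a fitted effect of over 60% in size.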 The following applies: ROR-gamma antagonist cell reporter assay; series mostly up to 92.2 µM. A digest of the protocol: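 Steps: cells dispensed; compound or DMSO transferred by pin tool; doxycycline added to induce the ROR response element-driven luciferase; plates held 16hr at 37C; ONE-Glo added and luminescence measured.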
Nuclear receptor ROR-gamma (Homo sapiens), sequence (P51449 whole entry, looked up): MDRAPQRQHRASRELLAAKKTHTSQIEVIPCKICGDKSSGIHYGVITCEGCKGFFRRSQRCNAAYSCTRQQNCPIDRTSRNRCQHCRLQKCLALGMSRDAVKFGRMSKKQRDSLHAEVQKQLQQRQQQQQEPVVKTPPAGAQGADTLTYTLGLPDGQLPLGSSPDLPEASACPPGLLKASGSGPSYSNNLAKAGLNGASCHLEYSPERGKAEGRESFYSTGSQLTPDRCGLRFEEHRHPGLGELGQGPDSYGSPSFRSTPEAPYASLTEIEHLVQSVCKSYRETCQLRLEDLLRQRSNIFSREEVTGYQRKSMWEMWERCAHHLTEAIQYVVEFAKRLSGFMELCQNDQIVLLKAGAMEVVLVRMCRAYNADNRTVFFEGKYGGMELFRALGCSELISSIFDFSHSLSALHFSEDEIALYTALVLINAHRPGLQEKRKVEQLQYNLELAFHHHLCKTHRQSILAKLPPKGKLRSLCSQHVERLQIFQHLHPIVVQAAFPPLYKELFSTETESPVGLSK

Assay [15] is described as follows: qHTS assay for small molecule agonists of the antioxidant response element (ARE) signaling pathway measured by Nrf2-dependant transcriptional activity (AID 720636; active = well fitted curve in the direction sought with a large enough effect in the repeat runs; an effect the other way counts as inactive or inconclusive;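 note: HepG2 cells with an ARE-driven luciferase reporter; % of control where 0% means no effect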). The following applies: ARE-luc HepG2, Nrf2 luciferase reporter, 16 h; series mostly up to 92.4 µM. An outline of the steps:
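In HepG2 cells engineered with an Nrf2-responsive luciferase gene, ARE induction was quantified as luminescence after 16 hr compound treatment at 37 C.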

A short description of assay [16]: qHTS assay for small molecule agonists of the antioxidant response element (ARE) signaling pathway measured by Nrf2-dependant transcriptional activity - cell viability counter screen (AID 720653; active = well fitted curve in the direction sought with a large enough effect in the repeat runs; an effect the other way counts as inactive or inconclusive; note: % is set by controls: 0 for no effect and ±100 for the full control effect). Conditions: ARE-bla HepG2 viability, CellTiter-Glo ATP luminescence, 16 h; stronger effect = lower value. A digest of the protocol: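 Cytotoxicity counter screen: intracellular ATP quantified by CellTiter-Glo luminescence in the same ARE-bla HepG2 plates, after 16 h compound exposure and a 2 h beta-lactamase substrate step.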

The target in assay [17] is Thyroid hormone receptor beta (Homo sapiens) (UniProt P10828). The assay can be described thus: qHTS assay for small molecule antagonists of thyroid hormone receptor beta signaling (AID 588547; active = well fitted inhibition curve with a large enough effect in the signal ratio, with a control signal flat, not every such curve was filed as active; the % refers to the signal ratio;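 note: cells stimulated with 0.4 nM T3 agonist during compound exposure; % is set by controls: 0 for no effect and ±100 for the full control effect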). The following applies: TR-UAS-bla HEK293, beta-lactamase ratio, antagonist mode, 18 h. A digest of the protocol:
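Inhibition of T3-driven (0.4nM final) beta-lactamase reporter activity was measured over 0.59 nM to 92 uM compound after 18 h at 37 C. The cells were GripTite HEK293 TR-UAS-bla in charcoal/dextran-stripped serum, with CCF4 ratio read-out and IC50 from Hill fits.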

A short description of assay [18]: qHTS assay for small molecule activators of the nuclear factor-kappa B (NF-kB) signaling pathway (AID 651749; active = well fitted activation curve with a large enough effect in the signal ratio; the % refers to the signal ratio; note: % of control where 0% means no effect). Conditions: NF-kB-bla ME-180 cells, beta-lactamase FRET ratio, 16 h; stronger effect = higher value. A digest of the protocol: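 Activation measured after 16 hr compound treatment at 37C, 5% CO2, of 2,000 ME-180 cells/well stably expressing an NF-kB response element–driven beta-lactamase reporter, via FRET-disruption fluorescence.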

A short description of assay [19]: qHTS assay for small molecule antagonists of the retinoid-related orphan receptor gamma (ROR-gamma) signaling pathway - cell viability counter screen (AID 720652; active = well fitted curve in the direction sought with a large enough effect in the repeat runs; an effect the other way counts as inactive or inconclusive;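 note: CHO reporter cells with doxycycline-induced ROR-gamma expression; compound exposure lasted 16 hr before ATP read; % is set by controls: 0 for no effect and ±100 for the full control effect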). Conditions: RORgamma reporter cell line viability counter screen; series mostly up to 92.2 µM. An outline of the steps:
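Steps: seed CHO cells bearing TET-inducible ROR and ROR response element-luciferase; rest 5 hr at 37 C; add compound, then doxycycline; incubate 16 hr; add CellTiter-Glo and read luminescence as ATP-based viability.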

Voltage-gated inwardly rectifying potassium channel KCNH2 (Homo sapiens), sequence (Q12809 whole entry, looked up): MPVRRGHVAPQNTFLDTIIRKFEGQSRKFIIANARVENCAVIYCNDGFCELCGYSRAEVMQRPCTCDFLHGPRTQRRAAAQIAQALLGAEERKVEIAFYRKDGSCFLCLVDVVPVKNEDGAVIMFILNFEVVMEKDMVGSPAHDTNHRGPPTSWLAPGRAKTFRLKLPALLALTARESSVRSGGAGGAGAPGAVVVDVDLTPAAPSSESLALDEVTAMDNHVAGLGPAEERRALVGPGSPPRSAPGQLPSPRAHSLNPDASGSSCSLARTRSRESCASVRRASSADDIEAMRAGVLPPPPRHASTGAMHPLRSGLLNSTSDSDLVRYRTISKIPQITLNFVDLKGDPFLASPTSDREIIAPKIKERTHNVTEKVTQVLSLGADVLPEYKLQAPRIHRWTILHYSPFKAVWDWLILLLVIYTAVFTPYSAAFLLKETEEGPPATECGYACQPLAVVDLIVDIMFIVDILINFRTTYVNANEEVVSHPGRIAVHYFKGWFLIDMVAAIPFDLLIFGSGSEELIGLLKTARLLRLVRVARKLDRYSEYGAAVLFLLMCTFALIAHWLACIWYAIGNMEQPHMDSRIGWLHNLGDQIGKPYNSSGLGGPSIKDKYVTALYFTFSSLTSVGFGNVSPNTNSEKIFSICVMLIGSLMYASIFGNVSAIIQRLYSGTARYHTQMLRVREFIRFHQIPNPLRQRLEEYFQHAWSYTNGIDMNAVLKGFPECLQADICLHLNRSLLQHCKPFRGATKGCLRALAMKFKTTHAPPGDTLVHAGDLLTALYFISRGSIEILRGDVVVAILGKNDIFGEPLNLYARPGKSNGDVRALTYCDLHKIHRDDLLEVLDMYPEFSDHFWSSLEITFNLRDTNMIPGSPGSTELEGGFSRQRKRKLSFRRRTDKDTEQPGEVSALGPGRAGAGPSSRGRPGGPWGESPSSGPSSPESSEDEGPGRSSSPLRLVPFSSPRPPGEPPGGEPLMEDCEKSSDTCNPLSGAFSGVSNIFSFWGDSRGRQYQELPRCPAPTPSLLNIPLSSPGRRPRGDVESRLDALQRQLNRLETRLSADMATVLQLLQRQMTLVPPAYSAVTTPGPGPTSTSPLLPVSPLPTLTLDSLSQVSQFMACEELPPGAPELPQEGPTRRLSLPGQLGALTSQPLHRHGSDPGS
Peroxisome proliferator-activated receptor alpha (Homo sapiens), sequence (Q07869 whole entry, looked up): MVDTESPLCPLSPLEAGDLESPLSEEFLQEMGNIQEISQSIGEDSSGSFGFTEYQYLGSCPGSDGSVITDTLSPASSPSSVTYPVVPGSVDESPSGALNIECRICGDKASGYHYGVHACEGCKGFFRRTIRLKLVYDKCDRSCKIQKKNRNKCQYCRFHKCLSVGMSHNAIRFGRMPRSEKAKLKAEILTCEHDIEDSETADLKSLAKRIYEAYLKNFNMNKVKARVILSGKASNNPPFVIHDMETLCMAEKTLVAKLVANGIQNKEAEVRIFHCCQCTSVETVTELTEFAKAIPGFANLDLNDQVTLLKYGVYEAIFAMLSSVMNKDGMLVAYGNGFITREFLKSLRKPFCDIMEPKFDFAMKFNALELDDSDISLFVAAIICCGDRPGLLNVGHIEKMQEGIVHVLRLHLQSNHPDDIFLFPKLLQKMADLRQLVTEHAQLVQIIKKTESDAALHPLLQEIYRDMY

Turning to `O=C(O)c1c(Cl)cccc1Cl`, the max response in assay [1] was -13.5%; in [3] it was 2.22%; in assay [4], 13.3% (inactive); in [13] it was 0.175% (inactive); in [16] it was -7.83% (inactive). The result in [2] and in assay [15] was inactive. Moreover, the Potency entry in [5], in assay [6], in [8], in assay [9], in [10] and in assay [11] was “inactive” in each case. Moreover, in assay [14], the Potency result was “inactive”. Besides, the activation is -0.426% (inactive) in assay [7] and -0.92% (inactive) in [12].

On to `Cc1ccc(C)c([N+](=O)[O-])c1`, for which the values for the max response in assay [1], in [13] and in [16] were -15.2%, -2.55% (inactive) and -4.07% (inactive), respectively. In addition, the outcome in assay [2] and in assay [15] was inactive. Moreover, the activity change % (negative = inhibition) in assay [17] was 0.688% (inactive). Besides, the Potency result in assay [5], in assay [8], in assay [9], in assay [10], in assay [14] and in assay [19] was “inactive” throughout. Besides, the activation was 0.199% (inactive) in [18] and 0.781% (inactive) in [12].

Regarding `O=C(O)c1ccc(CO)o1`, the max response in assay [1] is -7.5%; in assay [3], -4.49%; in [4], -4.1% (inactive); in [13], 15% (inactive); in [16] it was -10.4% (inactive). Moreover, the outcome in [2] and in assay [15] was inactive. The activity change % (negative = inhibition) in [17] was -7.49% (inactive). In addition, the Potency entry in assay [5], in [9], in [10], in assay [14] and in assay [19] was “inactive” in each case. For the same compound, the activation in assay [7] was -2.63% (inactive); in [18] it was 0.608% (inactive).

For the compound `CC(C)C=O`, the max response in [1] was 3.23%; in [3], -14.5%; in assay [4], 8.49% (inactive); in assay [13], -0.412% (inactive). For the same compound, in assay [2], the result was inactive. Moreover, the Potency entry in [5], in assay [8], in [9], in assay [10], in assay [11] and in assay [14] was “inactive” in each case. For the same compound, the figures for the activation in [7] and in assay [18] were 0.787% (inactive) and -1.3% (inactive), respectively.

With `CCCCCCCCCCCCOCC1CO1` (stereo not given), the max response in assay [1] is 6.34%; in assay [13], -0.128% (inactive); in assay [16] it was 2.47% (inactive). The outcome in assay [2] and in [15] was inactive. The activity change % (negative = inhibition) in [17] is -4.18% (inactive). Moreover, the Potency result in [5], in assay [8], in assay [9], in [10], in [14] and in [19] was “inactive” throughout. For the same compound, the activation is -0.615% (inactive) in assay [18] and 0.152% (inactive) in assay [12].

Consider `S=C([S-])NCCNC(=S)[S-].[Zn+2]`, for which the result in assay [2] was inactive. Besides, in [17], the activity change % (negative = inhibition) is 6.23% (inactive) and -0.322% (inactive). Further, the Potency result in assay [5], in [8], in [9], in assay [10] and in assay [14] was “inactive” in each case. Moreover, the activation in assay [12] is 0.897% (inactive) and 8.85% (inactive) and 0.332% (inactive). The max response was -15.1% (inactive) and -9.87% (inactive) and -6.7% (inactive) in assay [13]; -3.47% (inactive) and -31.7% (inactive) and -9.84% (inactive) in assay [16].

Consider `[O-]/[N+](=N\O)c1ccccc1`, for which the outcome in [2] was inactive. Further, the Potency result in assay [5], in assay [9], in assay [10], in assay [14] and in [19] was “inactive” throughout. In addition, the activation in assay [12] is 5.58% (inactive). The values for the max response in [13] and in assay [16] were -0.0477% (inactive) and -5.46% (inactive), respectively.

Take `CCN(Cc1ccccc1)c1ccccc1`: the max response in assay [1] was -15.3%; in [3], -8.88%; in assay [4] it was -8.29% (inactive); in assay [13] it was 3.08% (inactive); in assay [16], -1.24% (inactive). Also, the activation in assay [7] was 1.3% (inactive); in assay [12], 0.346% (inactive). Moreover, the Potency entry in assay [8], in assay [9], in [10], in assay [11], in [14] and in assay [19] was “inactive” each time. Further, the compound was classed as inactive in assay [15].

As for `O=Cc1ccc(Cl)cc1`, the max response was -8% in assay [1]; -0.849% in assay [3]; -5.61% (inactive) in [4]; -4.56% (inactive) in assay [13]; 7.47% (inactive) in assay [16]. The result in [2] and in [15] was inactive. The Potency entry in [5], in [8], in [9], in assay [10], in [11] and in [14] was “inactive” throughout. Besides, the Potency entry in assay [19] was “inactive”. Besides, in [7], the activation is -0.245% (inactive).
